From PubChem BioAssay (NCI)
This is part of a sample that, as a whole, favours compounds with a hit. Of some 79,000 tested, about 15% had one in any assay. Active and inactive are the calls of the source. Cut-off read from the data, not from the text of the source: active = growth inhibition above about 70%; inactive = the rest.

Tests used:
[1] = NCI Yeast Anticancer Drug Screen. Data for the wt1 strain (AID 149);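 note: 0% = growth of vehicle-treated wt1 cultures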; conditions: S. cerevisiae wt1 strain (SPY 50644) growth inhibition, stronger effect = higher value
Method in brief: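 Measured: growth of wt1 yeast under compound versus vehicle treatment, reported as inhibition.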

[2] = NCI Yeast Anticancer Drug Screen. Data for the rad50EPP+ strain (AID 151);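 note: 0% = growth of vehicle-treated control cultures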; conditions: S. cerevisiae rad50 mutant strain, stronger effect = higher value
Method in brief: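 rad50EPP+ yeast treated with test compounds. Readout: growth vs vehicle control.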

[3] = NCI Yeast Anticancer Drug Screen. Data for the mgt1 strain (AID 153); conditions: S. cerevisiae mgt1 mutant growth inhibition, stronger effect = higher value
Method in brief: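 Growth inhibition relative to vehicle controls was scored for the mgt1 yeast strain after compound exposure.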

[4] = NCI Yeast Anticancer Drug Screen. Data for the rad50 strain (AID 155);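 note: 0% = growth of vehicle-only cultures of the same strain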; conditions: S. cerevisiae rad50 strain growth inhibition, stronger effect = higher value
Method in brief: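 Growth of the mutant yeast was measured after compound exposure and referenced to vehicle-treated cultures.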

[5] = NCI Yeast Anticancer Drug Screen. Data for the mec2-1 strain (AID 157); conditions: S. cerevisiae mec2-1 strain, stronger effect = higher value
Method in brief: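 Growth inhibition is read against vehicle-treated controls after compound exposure of the mec2-1 yeast strain, which is defective in DNA damage repair or cell cycle control.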

[6] = NCI Yeast Anticancer Drug Screen. Data for the rad14 strain (AID 159);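 note: 0% = growth of vehicle-treated control cultures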; conditions: S. cerevisiae rad14 strain growth inhibition, stronger effect = higher value
Method in brief: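 Here, inhibition of yeast growth was measured after compound exposure, using a strain with a genetic defect in DNA damage repair and vehicle-treated cultures as the reference.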

[7] = NCI Yeast Anticancer Drug Screen. Data for the sgs1 mgt1 strain (AID 161);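 note: 0% = growth of cultures given vehicle only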; conditions: S. cerevisiae sgs1 mgt1 strain, stronger effect = higher value
Method in brief: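 Yeast cells carrying a defined DNA-repair defect were exposed to test compounds. Growth inhibition was measured relative to vehicle-treated controls.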

[8] = NCI Yeast Anticancer Drug Screen. Data for the CLN2oe strain (AID 163);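 note: 0% = growth of vehicle-only control cultures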; conditions: S. cerevisiae CLN2oe strain, stronger effect = higher value
Method in brief: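 Compound-treated yeast; growth vs vehicle ctrl = % inhibition. Genetically altered strain (cell-cycle control).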

[9] = NCI Yeast Anticancer Drug Screen. Data for the cln2 rad14 strain (AID 165);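 note: 0% = growth equal to vehicle treated cultures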; conditions: S. cerevisiae cln2 rad14 strain, stronger effect = higher value
Method in brief: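 Growth inhibition, relative to vehicle-treated controls, is the read-out. The test organism is a yeast strain with defined genetic alterations, cln2 rad14.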

[10] = NCI Yeast Anticancer Drug Screen. Data for the bub3 strain (AID 167); conditions: S. cerevisiae bub3 mutant strain, stronger effect = higher value
Method in brief: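 Whole-cell yeast assay. The mutant strain was incubated with compounds, and growth inhibition was determined by comparison with vehicle-treated cells.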

[11] = NCI Yeast Anticancer Drug Screen. Data for the wt2 strain (AID 169);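 note: 0% = growth of vehicle-treated yeast cultures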; conditions: S. cerevisiae wt2 strain growth inhibition, stronger effect = higher value
Method in brief: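 Compound exposure of yeast; growth compared with vehicle controls; inhibition reported.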

[12] = NCI Yeast Anticancer Drug Screen. Data for the mlh1 strain (AID 171);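 note: 0% = growth of vehicle-treated control cultures of the same strain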; conditions: S. cerevisiae mlh1 strain growth inhibition, stronger effect = higher value
Method in brief: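 Compounds are applied to a genetically altered yeast strain, and its growth is compared with that of vehicle-treated cultures to give percent inhibition.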

[13] = NCI Yeast Anticancer Drug Screen. Data for the sgs1 strain (AID 173);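 note: 0% = growth of vehicle-only control cultures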; conditions: S. cerevisiae sgs1 mutant, stronger effect = higher value
Method in brief: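 Compounds applied to genetically altered yeast; growth compared with vehicle-treated cultures to give % inhibition.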

[14] = NCI Yeast Anticancer Drug Screen. Data for the mlh1 rad18 strain (AID 175); conditions: S. cerevisiae mlh1 rad18 strain growth inhibition, stronger effect = higher value
Method in brief: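 Cells of a genetically altered yeast strain, deficient in DNA damage repair, were treated with compound. Their growth was then compared with that of vehicle-treated cultures to give inhibition.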

[15] = NCI Yeast Anticancer Drug Screen. Data for the rad18 strain (AID 177); conditions: S. cerevisiae rad18 mutant growth inhibition, stronger effect = higher value
Method in brief: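 Compounds are applied to a repair-deficient yeast strain, and growth is compared with that of vehicle-treated cultures to give percent inhibition.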

[16] = NCI Yeast Anticancer Drug Screen. Data for the rad52 strain (AID 147);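 note: 0% = growth of vehicle-treated control cultures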; conditions: S. cerevisiae rad52 mutant growth inhibition, stronger effect = higher value
Method in brief: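 DNA repair-defective yeast; compound exposure; growth scored against vehicle controls.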

[17] = at 5.0 µM (retest, dose inferred, filed as 0.5)
[18] = at 50.0 µM (retest, dose inferred, filed as 5.0)

Measured: growth inhibition

O=[N+]([O-])c1cc(Cl)cnc1Br
active: [2]; at 3.7 µM 71% | [2]; at 11.0 µM 88% | [2]; at 33.0 µM 96% | [2]; at 100.0 µM 98% | [4]; at 11.0 µM 81% | [4]; at 33.0 µM 90% | [4]; [18] 82% | [4]; at 50.0 µM 88.5% | [4]; at 100.0 µM 98% | [5]; at 33.0 µM 85% | [5]; [18] 70% | [5]; at 50.0 µM 76.7% | [5]; at 100.0 µM 88% | [13]; at 100.0 µM 82% | [15]; at 100.0 µM 87%
inactive: [1]; at 1.2 µM 1% | [1]; at 3.7 µM 4% | [1]; at 11.0 µM 7% | [1]; at 33.0 µM 8% | [1]; at 100.0 µM 20% | [2]; at 1.2 µM 35% | [3]; at 1.2 µM 2% | [3]; at 3.7 µM 1% | [3]; at 11.0 µM 4% | [3]; at 33.0 µM 12% | [3]; at 100.0 µM 19% | [4]; at 1.2 µM 28% | [4]; at 3.7 µM 47% | [4]; [17] -49% | [5]; at 1.2 µM 6% | [5]; at 3.7 µM 43% | [5]; [17] 22% | [5]; at 11.0 µM 69% | [6]; at 1.2 µM 4% | [6]; at 3.7 µM 1% | [6]; at 11.0 µM 10% | [6]; at 33.0 µM 14% | [6]; at 100.0 µM 31% | [7]; [17] -50% | [7]; [18] -19% | [7]; at 50.0 µM 8.35% | [8]; at 1.2 µM -4% | [8]; at 3.7 µM -1% | [8]; at 11.0 µM 4% | [8]; at 33.0 µM 4% | [8]; at 100.0 µM 8% | [9]; [17] -56% | [9]; [18] -74% | [9]; at 50.0 µM 3.2% | [10]; at 1.2 µM -8% | [10]; at 3.7 µM -10% | [10]; [17] -74% | [10]; at 11.0 µM -6% | [10]; at 33.0 µM -2% | [10]; [18] -70% | [10]; at 50.0 µM -8.3% | [10]; at 100.0 µM 30% | [11]; at 1.2 µM 0% | [11]; at 3.7 µM 1% | [11]; at 11.0 µM 2% | [11]; at 33.0 µM 5% | [11]; at 100.0 µM 20% | [12]; at 1.2 µM 6% | [12]; at 3.7 µM 8% | [12]; at 11.0 µM 6% | [12]; at 33.0 µM 12% | [12]; at 100.0 µM 27% | [13]; at 1.2 µM 14% | [13]; at 3.7 µM 25% | [13]; at 11.0 µM 30% | [13]; at 33.0 µM 40% | [14]; [17] -109% | [14]; [18] -48% | [14]; at 50.0 µM 28.1% | [15]; at 1.2 µM 6% | [15]; at 3.7 µM 10% | [15]; at 11.0 µM 18% | [15]; at 33.0 µM 35%

Nc1n[n+]([O-])c2ccc(Cl)cc2[n+]1[O-]
active: [16]; at 3.7 µM 80% | [16]; at 11.0 µM 91% | [16]; at 33.0 µM 94% | [16]; at 100.0 µM 96% | [2]; at 3.7 µM 77% | [2]; at 11.0 µM 88% | [2]; at 33.0 µM 91% | [2]; at 100.0 µM 94% | [3]; at 33.0 µM 80% | [3]; at 100.0 µM 95% | [4]; at 3.7 µM 79% | [4]; at 11.0 µM 88% | [4]; at 33.0 µM 92% | [4]; [18] 95% | [4]; at 50.0 µM 96.8% | [4]; at 100.0 µM 94% | [5]; at 33.0 µM 83% | [5]; [18] 91% | [5]; at 50.0 µM 78% | [5]; at 100.0 µM 93% | [6]; at 11.0 µM 71% | [6]; at 33.0 µM 89% | [6]; at 100.0 µM 96% | [7]; [18] 91% | [7]; at 50.0 µM 93.2% | [9]; [18] 93% | [9]; at 50.0 µM 76.7% | [10]; at 33.0 µM 81% | [10]; [18] 93% | [10]; at 50.0 µM 82.8% | [10]; at 100.0 µM 90% | [11]; at 33.0 µM 85% | [11]; at 100.0 µM 95% | [12]; at 11.0 µM 70% | [12]; at 33.0 µM 93% | [12]; at 100.0 µM 96% | [13]; at 11.0 µM 78% | [13]; at 33.0 µM 91% | [13]; at 100.0 µM 95% | [14]; [18] 97% | [14]; at 50.0 µM 94.7% | [15]; at 3.7 µM 87% | [15]; at 11.0 µM 93% | [15]; at 33.0 µM 95% | [15]; at 100.0 µM 95%
inactive: [16]; at 1.2 µM 49% | [2]; at 1.2 µM 53% | [3]; at 1.2 µM 1% | [3]; at 3.7 µM 27% | [3]; at 11.0 µM 36% | [4]; at 1.2 µM 60% | [4]; [17] 65% | [5]; at 1.2 µM 9% | [5]; at 3.7 µM 22% | [5]; [17] 15% | [5]; at 11.0 µM 57% | [6]; at 1.2 µM 12% | [6]; at 3.7 µM 32% | [7]; [17] 48% | [9]; [17] 19% | [10]; at 1.2 µM 0% | [10]; at 3.7 µM 15% | [10]; [17] 24% | [10]; at 11.0 µM 44% | [11]; at 1.2 µM 8% | [11]; at 3.7 µM 30% | [11]; at 11.0 µM 57% | [12]; at 1.2 µM 15% | [12]; at 3.7 µM 38% | [13]; at 1.2 µM 18% | [13]; at 3.7 µM 55% | [14]; [17] 50% | [15]; at 1.2 µM 66%
